# This is a sample that favours compounds with a hit; in the whole collection about 27% have one here.
# CYP2C9 inhib: blocks human cytochrome P450 2C9; P11712; CYP2C9 Supersomes, luciferin-H conversion, luminescence; inhibition, % at 5 µM; actives 20% (n = 96,000); AID 777;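 active = blocking of liver enzyme CYP2C9 beyond about 50% at 5 µM, limit read from the data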
# CYP2C9 act: CYP2C9 (human) activation. P11712. recombinant CYP2C9, luciferin-H conversion, luminescence; hits give high values; factor 1 = untreated enzyme, 0 = blocked. activation factor at 5 µM. actives 1.4% (n = 96,000). AID 1024;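 active = activation factor of 2 or more for CYP2C9 at a 5 µM dose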;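 also: 0 = sulfaphenazole-blocked wells and 1 = vehicle-only wells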
# CYP2C19 inhib: inhibitors of human CYP2C19; P33261; CYP2C19 Supersomes, luciferin-H EGE luminescence, 30 min; inhibition, % at 5 µM; actives 21% (n = 96,000); AID 778;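 active = CYP2C19 inhibition above a set limit at 5 µM in the primary screen, cut at about 50% in these data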;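 also: plate controls were negative control wells for no effect and 2.5 mM tranylcypromine positive control for full effect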
# CYP2C19 act: increases human CYP2C19 enzyme activity | recombinant CYP2C19, luciferin-H EGE luminescence; hits give high values; 0 = fully inhibited enzyme, 1 = untreated enzyme | P33261 | activation factor at 5 µM | 96,000 tested, under 10 active;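 active = activation factor of at least 2 at 5 µM in the primary screen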;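 also: 0 = wells with 2.5 mM tranylcypromine and 1 = vehicle-only wells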
# Cav32 inh: inhibitors of human Cav3.2 T-type calcium channel. O95180. Cav3.2-expressing cells, Fluo-4 calcium fluorescence FDSS; hits give low values. B-score at 10 µM. actives 4% (n = 100,000);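 active = single-dose well whose peak fluorescence ratio is a statistical outlier from its plate by either plate-standardised score or position-corrected B-score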
# Starred values were filed as active, the others as inactive; · = no result shown.
SMILES,CYP2C9 inhib,CYP2C9 act,CYP2C19 inhib,CYP2C19 act,Cav32 inh
COc1ccc(O)c(C(=O)c2cnn(C(=O)c3cc(C)oc3C)c2)c1,-17,1.2,6,0.9,2
N=c1c[n+](N2CCOCC2)[n-]o1,·,·,·,·,-3
COn1c2c(c3c4no[n+]([O-])c4ccc31)CCCC2,6,0.9,22,0.8,-1.6
COC(=O)c1ccsc1NC(=O)C1COc2ccccc2O1 (stereo not drawn),23,0.8,31,0.7,·
O=C(NCc1ccc2c(c1)OCO2)C1CCC(CNS(=O)(=O)c2cccc3nsnc23)CC1 (stereo not drawn),-18,1.2,-22,1.2,-1
O=C(O)c1cc(S(=O)(=O)Nc2ccc3oc(=O)sc3c2)ccc1O,85*,0.1,23,0.8,-0.064
COC(=O)Cn1c(=O)cnc2ccccc21,-13,1.1,-5,1.1,0.2
CCC(=O)Nc1nc(CC(=O)Nc2ccccc2OC)cs1,·,·,·,·,-0.077
Cc1ncc(S(=O)(=O)c2ccccc2)c(-c2ccccc2Cl)n1,19,0.8,62*,0.4,0.62
O=C(CN1CCN(C(=O)c2ccccc2F)CC1)Nc1ccc(Br)cc1,-170,2.7*,27,0.7,0.3
CCc1nc(OCCN(CC)CC)c2oc3ccccc3c2n1,-10,1.1,-7,1.1,1.5
O=C1NC2=C(C(=O)CCC2)C(c2ccc3ncccc3c2)N1 (stereo not drawn),-1,1,-8,1.1,0.68
Cc1cc(-n2c(C)cc(C(=O)CSc3nnnn3-c3ccc(Cl)cc3)c2C)no1,·,·,·,·,-1.1
CC(C)NC(=O)c1cc(C(=O)c2cc(Cl)ccc2O)coc1=N,34,0.7,69*,0.3,-1.2
CC1=NN(/C(=N\c2nnc(C)s2)Nc2ccc(C(C)(C)C)cc2)[C@H](c2ccc(C)cc2)S1,·,·,·,·,-5.6*
CC1(C(=O)NCc2ccccc2)Oc2ccccc2NC1=O (stereo not drawn),76*,0.2,77*,0.2,-0.34
COC(=O)C1=C(C)N=C2SCCC(=O)N2C1c1cccs1 (stereo not drawn),40,0.6,17,0.8,1.1
CCOC(=O)Nc1nnc(CCc2ccccc2)s1,62*,0.4,44,0.6,0.78
COc1ccc(S(=O)(=O)NNC(=O)c2cc3cc4ccccc4nc3s2)cc1,-8,1.1,-13,1.1,-1.5
O=C(NCc1ccco1)c1cc2n(n1)C(C(F)(F)F)CC(c1ccc(F)cc1)N2 (stereo not drawn),34,0.7,-12,1.1,-0.021
O=C(N[C@@H](Cc1ccccc1)C(=O)OCc1ccccc1)c1nc[nH]c1C(=O)N1CCc2ccccc2C1,·,·,·,·,-1.4
CNS(=O)(=O)c1cccc(C(=O)OCC(=O)NCc2ccccc2)c1,-136,2.4*,13,0.9,-1
Cc1ccc(NC(=O)N/C=C/c2ccco2)cc1,33,0.7,43,0.6,·
CC1CCc2nn(CC(=O)NCc3ccc(F)cc3)cc2C1 (stereo not drawn),47,0.5,90*,0.1,0.24
CCn1c(SCC(=O)Nc2sc3c(c2C#N)CCCC3)nnc1-c1ccncc1,·,·,·,·,0.077
SMILES,CYP2C9 inhib,CYP2C9 act,CYP2C19 inhib,CYP2C19 act,Cav32 inh
COc1ccc(-c2cn(/N=C/c3ccc(Cl)cc3Cl)c(N)n2)cc1,72*,0.3,74*,0.3,-1.1
CCn1c(=NC(=O)CSC(C)=O)sc2cc(OC)ccc21,·,·,·,·,-6.7*
COc1ccccc1N1CCN(C(c2cc3ccc(C)cc3[nH]c2=O)c2nnnn2C2CCCC2)CC1 (stereo not drawn),91*,0.1,72*,0.3,-2.3
CCC(C)(C)n1nnnc1C(c1cccnc1)N1CCCc2ccccc21 (stereo not drawn),35,0.7,33,0.7,-0.7
CCc1ccc(CCC(=O)Nc2ccccc2C(=O)O)o1,52*,0.5,13,0.9,1.9
CC(=O)N(/N=C1\Sc2ccccc2C1=O)c1ccccc1C,30,0.7,39,0.6,0.79
N#CCc1nc(CSc2nc3ccccc3s2)cs1,28,0.7,98*,0,-0.28
